# Only some compounds are listed: those with a hit (about 1.7% of all), similar ones and a draw of the others.
# RXFP1 agonist: agonists of human relaxin receptor RXFP1; actives 0.3% (n = 370,000); Q9HBX9; Potency, µM (titrated, usually from 57.5 µM), actives largely listed as activators; HEK293T-RXFP1 cAMP TR-FRET, 30 min; response scale: percent of porcine relaxin response, buffer zero; active means well fitted activation curve with a large enough effect; inconclusive means small, poorly fitted or top-dose-only effect; further: nearly all actives have a fitted effect of over 60% in size
#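 HEK293 cells stably expressing RXFP1, treated 30 min at 37C with compounds plus PDE4 inhibitor Ro 20174; cAMP measured by HTRF TR-FRET. Normalized to buffer and 29 nM porcine relaxin; EC50 by Hill fit.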
# Akt phos inh: Akt phosphorylation inhibition | actives 0.32% (n = 360,000) | Neuro2A IGF-stimulated pAkt S473 HTRF, 20 min; active compounds read low | activity change, % for hits at 50 µM; in the data active means activity change below about -80%; inconclusive means mostly about -51% to -80%
#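 Neuro2A cells (4,500/well, DMEM with 0.5% FBS) were treated with compound at a single 50 µM final concentration, stimulated with 6 nM IGF for 20 min at 37 °C, and lysed. Phospho-Akt Ser473 was read by HTRF as 665/615 ratio ×10^4.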
# KCNH2 WT inh: inhibitors of human wildtype KCNH2 potassium channel; AID 720551; Q12809; activity change, % at 1.84 µM; actives 0.37% (n = 340,000); U2OS, BacMam KCNH2, thallium flux FluxOr; active compounds read low;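 active means maximum activity change below -70%; inconclusive means maximum activity change between -70% and -50%; inactive means maximum activity change above -50%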
# Target sequence (Q12809 whole entry, looked up): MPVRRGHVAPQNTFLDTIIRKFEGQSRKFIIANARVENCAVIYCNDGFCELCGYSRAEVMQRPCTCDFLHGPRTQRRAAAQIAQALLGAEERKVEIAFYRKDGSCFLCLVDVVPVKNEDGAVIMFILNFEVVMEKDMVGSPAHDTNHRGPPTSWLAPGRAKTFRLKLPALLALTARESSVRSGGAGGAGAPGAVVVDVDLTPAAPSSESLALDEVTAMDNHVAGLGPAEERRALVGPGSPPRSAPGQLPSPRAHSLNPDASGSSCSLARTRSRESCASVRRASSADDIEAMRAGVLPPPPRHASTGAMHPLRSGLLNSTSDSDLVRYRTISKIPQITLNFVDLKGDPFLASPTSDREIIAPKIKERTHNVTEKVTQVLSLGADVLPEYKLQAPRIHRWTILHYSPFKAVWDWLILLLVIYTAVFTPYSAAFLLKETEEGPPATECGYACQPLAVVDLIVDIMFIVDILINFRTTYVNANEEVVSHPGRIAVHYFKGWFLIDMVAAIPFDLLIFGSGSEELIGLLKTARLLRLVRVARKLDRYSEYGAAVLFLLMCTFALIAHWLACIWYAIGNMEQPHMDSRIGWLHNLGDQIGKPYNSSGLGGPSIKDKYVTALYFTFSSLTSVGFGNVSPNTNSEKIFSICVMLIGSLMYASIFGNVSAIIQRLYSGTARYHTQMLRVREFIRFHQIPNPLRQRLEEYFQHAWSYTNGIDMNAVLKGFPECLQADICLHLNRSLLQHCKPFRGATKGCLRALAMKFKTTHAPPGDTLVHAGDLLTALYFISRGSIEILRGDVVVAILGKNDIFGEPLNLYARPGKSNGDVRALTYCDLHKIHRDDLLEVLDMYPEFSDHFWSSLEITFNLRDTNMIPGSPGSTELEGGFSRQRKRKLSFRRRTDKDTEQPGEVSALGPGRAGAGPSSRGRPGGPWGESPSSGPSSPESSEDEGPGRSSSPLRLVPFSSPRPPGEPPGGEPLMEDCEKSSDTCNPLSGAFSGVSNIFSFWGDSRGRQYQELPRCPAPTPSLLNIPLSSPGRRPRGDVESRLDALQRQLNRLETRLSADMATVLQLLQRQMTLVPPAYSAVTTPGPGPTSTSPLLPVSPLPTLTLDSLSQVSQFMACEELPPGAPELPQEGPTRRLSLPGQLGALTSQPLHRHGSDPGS
#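 U2OS cells were transduced with wild-type KCNH2 virus (2.03 x 10^8 / mL) for 4 h at room temperature, then cultured overnight at 37 C. Thallium flux was read with FluxOr dye. Rate constants were normalized to DMSO controls.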
# RXFP1 antag: blocks the human relaxin receptor RXFP1; Q9HBX9; HEK293-RXFP1, relaxin-stimulated cAMP HTRF, 30 min; active compounds read low; activity change, negative = inhibition, % at 57.5 µM; actives 0.59% (n = 350,000); AID 1259400;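 active means activity change of -60% or lower, but not beyond a set lower limit; inconclusive means change between -60% and -40%, or beyond the set limit; inactive means change above -40%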
# KCNH2 3.1 block: KCNH2 3.1 (human) potassium channel inhibition; U2OS KCNH2 3.1, thallium flux FluxOr; active compounds read low; activity change, % (tested at about 1.8 µM); actives 0.95% (n = 340,000);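 active means maximum activity change below -70%; inconclusive means maximum activity change from -70% to -50%; inactive means maximum activity change above -50%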;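 further: thallium influx rate constant from kinetic fluorescence after stimulation buffer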
#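 FluxOr-based Tl+ influx in U2OS cells transduced with KCNH2 3.1 virus; rate constants normalized to DMSO controls.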
# A number is an active result; - = inactive; ? = inconclusive; . = no result shown.
SMILES,RXFP1 agonist,Akt phos inh,KCNH2 WT inh,RXFP1 antag,KCNH2 3.1 block
O=C(NCc1ccccc1Cl)c1cnccn1,-,-,-,-,-
CCOC(=O)c1cn(CC#N)c2cc(F)c(F)cc2c1=O,-,-,-70.3,-,-
Cc1[nH]n(-c2ccccc2)c(=O)c1C=Nc1cnc2ccccc2c1,-,.,-,-,-
Cc1ccc(C(OCC(O)CNCc2ccc(F)cc2)c2ccccc2)cc1 (stereo not drawn),-,-,-78.7,?,-106.3
O=C(NCCCN1CCN(c2ccc(F)cc2)CC1)NC12CC3CC(CC(C3)C1)C2,-,-,?,-,-83
c1ccc2c(c1)oc1c(NCCCn3ccnc3)ncnc12,-,-,-,-,-
COc1cccc(C(=O)Nc2c3c(nc4c2CCC4)CCCC3)c1,-,-,-,-,-
COc1ccc(-c2nc(CNS(=O)(=O)c3ccc(OC)c(OC)c3)cs2)cc1,-,-,-,-,-114
Clc1ccc(Cl)c(OCCCCN2CCCCC2)c1,-,-,-137,-,-158
C/C(=N\O)c1ccc2c3c([nH]c2c1)CCCC3,-,-90.2%,-,?,-
CCn1c(SCC(=O)Nc2ccc(N3CCOCC3)cc2)nnc1-c1ccncc1,-,-,-,-,-76
CCOC(=O)N1CCN(c2cc3[nH]c(=S)[nH]c3cc2F)CC1,-,-,-,?,-
Cc1cccc(C)c1NC(=O)c1ccccc1C(=O)O,-,-,-,-,-
O=C(CSc1nc2ccccc2c(=O)n1Cc1ccc(Cl)cc1)NCc1cccs1,-,-,-,-,-82
COc1ccc2cc(CCNC(=O)c3cc4ccccc4o3)c(=O)[nH]c2c1,-,-,-80.1,-,-
CCC(C)(C)n1nnnc1C(c1ccc(OC)c(OC)c1)N1CCN(c2cccc(OC)c2)CC1 (stereo not drawn),-,-,-,-,-
O=C(c1ccc(Br)cc1)C(CN1CCOCC1)c1ccccc1 (stereo not drawn),-,-,-,?,-
COc1cc2c(cc1NC(=O)/C=C/c1cc(OC)c(OC)c(OC)c1)oc1ccccc12,-,-,-,-,-87
O=C1C(=O)N(c2ccccn2)C(c2cccc(F)c2)/C1=C(/O)c1ccccc1 (stereo not drawn),-,-,-,-,-101.5
O=C(O)c1cccc(NS(=O)(=O)c2ccc(Oc3ccc(S(=O)(=O)Nc4cccc(C(=O)O)c4)cc3)cc2)c1,.,-,-144.2,-,-
Cc1ccc(C(CCN(Cc2ccccc2)C(=O)c2ccco2)c2ccco2)cc1 (stereo not drawn),-,-,-,-,-
CCn1c(C)nnc1SCC(=O)Nc1ccc2c(c1)OCCO2,-,-,-,-,-
CCn1c(SCC(=O)Nc2cc(C)on2)nnc1-c1ccc(S(=O)(=O)N2CCN(C)CC2)cc1,-,-,-,-,-
NC(=S)N/N=C/c1cccc(Br)c1,-,-,-,-,-
N=C1N(c2ccccc2)C(=S)C(=Nc2ccccc2)N1c1ccccc1,.,-,-71,-,-
SMILES,RXFP1 agonist,Akt phos inh,KCNH2 WT inh,RXFP1 antag,KCNH2 3.1 block
Cc1cccc(C)c1NC(=O)C(NC=O)c1ccccc1 (stereo not drawn),-,-,-,-,-
O=C(CN1CCCC1)Nc1ccc(F)cc1,-,-,-,-,-
CCN1C(=O)CS/C1=N\S(=O)(=O)c1ccc(Cl)cc1,-,-,-,-,-
Oc1ccc2ccccc2c1CN1CCN(C/C=C/c2ccccc2)CC1,-,-,-,-,-79.8
c1ccc(CCNCCCOc2cccc3ccccc23)cc1,-,-,-,-95,-
CCOC(=O)c1cnc2ccc(C)cc2c1Nc1ccc(N(CC)CC)cc1,-,.,.,-70,.
N#Cc1ccc(S(=O)(=O)NC2CCCCNC2=O)cc1 (stereo not drawn),-,-,-,-,-
CCOC(=O)Cc1nnc(Nc2cccc(C)c2)c2ccccc12,-,-109.3%,-,-,-
Cc1cc(Br)ccc1OCCCCN1CCCCC1,-,-,-,-,-89
O=C(C1CCCN(c2ncnc3c2nc2n3CCCCC2)C1)N1CCN(c2ccc(F)cc2)CC1 (stereo not drawn),-,-,-,-,-
O=C(c1cc(-c2cccc(Cl)c2)on1)N1CCCC1,-,-,-,-,-131
O=C(CN1C2=NCCCN2c2ccccc21)c1ccc(Br)s1,-,-,-,-,-85.6
CCN(CC)C(=O)CSc1nc2c(sc(=S)n2CC)c(=O)n1-c1ccccc1,-,-,-,-,-
COc1cc(/C=C/C(=O)OCC(=O)NC2CCS(=O)(=O)C2)ccc1OC(F)F (stereo not drawn),-,-,-,-,-167
COc1ccc(C(=O)c2c(-c3ccc(OC)cc3)oc3ccccc23)cc1,-,-,-,.,-71
CCN(CC)CCOC(=O)C(Cc1ccco1)Cc1cccc2ccccc12 (stereo not drawn),.,-,-,-,-74
CCn1cc(CN2CCC(n3nccc3NC(=O)c3ccccc3OC)CC2)cn1,-,-,-,-,-
O=c1oc2ccccc2n1Cc1ccccc1F,-,-,.,-,-
O=C(C1=C[C@@H](c2ccc(C(F)(F)F)cc2)C[C@@H](OCCCCO)O1)N1CCN(Cc2ccccc2)CC1,-,-,-,.,-123.2
COc1ccc(C(CCNCc2ccc(F)cc2)c2ccc(F)cc2)cc1 (stereo not drawn),-,-,?,-,-
COc1cc(CCC(C)NCc2ccccc2)ccc1O (stereo not drawn),-,-,-,-,-
Fc1ccc(NC(=S)NCc2ccc3c(c2)OCO3)cc1,-,-,-,-,-71.3
CCCCN(CCCC)CC(O)Cn1cc(/C=C/C(=O)c2ccccc2)c2ccccc21 (stereo not drawn),-,.,.,.,.
O=C(C1=C[C@H](c2ccc(C(F)(F)F)cc2)C[C@H](OCCCCO)O1)N1CCN(Cc2ccccc2)CC1,-,-,-,.,-
CCOc1ccc(CNC(=O)CSc2c3c(nc4cc(Cl)ccc24)CCCC3)cc1,-,.,.,-,.
SMILES,RXFP1 agonist,Akt phos inh,KCNH2 WT inh,RXFP1 antag,KCNH2 3.1 block
O=C(CSc1oc(-c2ccco2)nc1S(=O)(=O)c1ccccc1)NCC1CCCO1 (stereo not drawn),-,-101%,-,-,-
O=C(C1=C(O)C(=O)N(CCc2ccccc2)C1c1cccnc1)c1ccco1 (stereo not drawn),?,-,-,-,-
O=C(O)C1CC(=O)N(Cc2ccc(F)cc2)C1 (stereo not drawn),-,-,-,-,-
Cc1c(CCC(=O)NCCCCCC(=O)O)c(=O)oc2c(C)c3oc4c(c3cc12)CCCC4,-,-,-,-,?
CCc1nc2sc3ccccc3c(=O)c2c(=O)n1Cc1ccc(OC)cc1,-,-,-,-,-
O=c1c2ccccc2nc(COc2ccccc2)n1/N=C/c1ccc(O)cc1O,-,-,-,-70.9,-
